Assay results taken from the supplement of paper PMC10849652.
About 8,800 targets were measured; listed, in parts, are those with a hit and a random draw of the rest. About 0.5% of all pairs of compound and target were hits. Values without a mark were called inactive.

These targets were tested with Cc1cc(Nc2cc(CN3CCOCC3)c3nc(C)c(Cc4ccc(Cl)cc4F)n3n2)n[nH]1 [gandotinib] (assay: log2 fold change, soluble protein after heating vs DMSO (PISA); higher = thermal stabilisation; K562 lysate, 10 uM; active = over 0.2 and 3.5 SD of the protein, either way, in both replicates (recomputed)).
Method in brief: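 Thermal stability, expressed as log-two fold change relative to solvent controls, is given from duplicates. Crude K562 extract in PBS pH 7.4 with 1 mM MgCl2, at 1 mg/mL protein, was treated with 10 μM compound for 30 min and heated in aliquots for 3 min across 48°C-58°C. After pooling, adjustment to 0.5% NP-40 at 4°C and centrifugation at 21,000xg for 90 min, supernatant protein was measured by TMTpro 16plex LC-MS/MS with channel sums equalised.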

Chain of UniProt Q16539 (Q16539 whole entry, looked up): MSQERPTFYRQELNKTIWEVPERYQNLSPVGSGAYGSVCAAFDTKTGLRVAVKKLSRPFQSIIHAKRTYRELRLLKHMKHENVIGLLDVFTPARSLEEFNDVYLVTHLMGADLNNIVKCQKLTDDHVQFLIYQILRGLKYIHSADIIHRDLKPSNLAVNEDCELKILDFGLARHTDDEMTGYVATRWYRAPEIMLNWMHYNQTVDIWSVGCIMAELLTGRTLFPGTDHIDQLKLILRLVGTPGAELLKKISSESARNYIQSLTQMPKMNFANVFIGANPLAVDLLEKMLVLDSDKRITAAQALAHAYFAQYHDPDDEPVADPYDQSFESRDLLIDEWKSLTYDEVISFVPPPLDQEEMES
Chain of UniProt Q9NSK0 (Q9NSK0 whole entry, looked up): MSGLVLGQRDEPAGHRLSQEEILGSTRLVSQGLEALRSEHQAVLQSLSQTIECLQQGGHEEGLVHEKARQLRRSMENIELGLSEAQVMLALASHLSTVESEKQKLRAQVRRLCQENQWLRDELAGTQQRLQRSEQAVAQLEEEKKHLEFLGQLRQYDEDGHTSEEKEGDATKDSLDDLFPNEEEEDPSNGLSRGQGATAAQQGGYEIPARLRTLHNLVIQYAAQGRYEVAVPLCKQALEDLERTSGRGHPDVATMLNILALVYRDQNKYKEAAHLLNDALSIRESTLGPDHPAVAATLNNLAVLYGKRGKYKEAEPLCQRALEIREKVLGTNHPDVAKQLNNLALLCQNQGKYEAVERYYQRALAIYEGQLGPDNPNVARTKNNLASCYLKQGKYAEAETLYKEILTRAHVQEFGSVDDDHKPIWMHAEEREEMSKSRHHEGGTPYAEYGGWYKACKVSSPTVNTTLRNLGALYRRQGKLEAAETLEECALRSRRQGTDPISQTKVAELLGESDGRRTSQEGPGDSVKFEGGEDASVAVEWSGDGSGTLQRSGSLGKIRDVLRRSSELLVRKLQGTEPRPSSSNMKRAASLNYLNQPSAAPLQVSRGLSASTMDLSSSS
Chain of UniProt Q8IWC1 (Q8IWC1 whole entry, looked up): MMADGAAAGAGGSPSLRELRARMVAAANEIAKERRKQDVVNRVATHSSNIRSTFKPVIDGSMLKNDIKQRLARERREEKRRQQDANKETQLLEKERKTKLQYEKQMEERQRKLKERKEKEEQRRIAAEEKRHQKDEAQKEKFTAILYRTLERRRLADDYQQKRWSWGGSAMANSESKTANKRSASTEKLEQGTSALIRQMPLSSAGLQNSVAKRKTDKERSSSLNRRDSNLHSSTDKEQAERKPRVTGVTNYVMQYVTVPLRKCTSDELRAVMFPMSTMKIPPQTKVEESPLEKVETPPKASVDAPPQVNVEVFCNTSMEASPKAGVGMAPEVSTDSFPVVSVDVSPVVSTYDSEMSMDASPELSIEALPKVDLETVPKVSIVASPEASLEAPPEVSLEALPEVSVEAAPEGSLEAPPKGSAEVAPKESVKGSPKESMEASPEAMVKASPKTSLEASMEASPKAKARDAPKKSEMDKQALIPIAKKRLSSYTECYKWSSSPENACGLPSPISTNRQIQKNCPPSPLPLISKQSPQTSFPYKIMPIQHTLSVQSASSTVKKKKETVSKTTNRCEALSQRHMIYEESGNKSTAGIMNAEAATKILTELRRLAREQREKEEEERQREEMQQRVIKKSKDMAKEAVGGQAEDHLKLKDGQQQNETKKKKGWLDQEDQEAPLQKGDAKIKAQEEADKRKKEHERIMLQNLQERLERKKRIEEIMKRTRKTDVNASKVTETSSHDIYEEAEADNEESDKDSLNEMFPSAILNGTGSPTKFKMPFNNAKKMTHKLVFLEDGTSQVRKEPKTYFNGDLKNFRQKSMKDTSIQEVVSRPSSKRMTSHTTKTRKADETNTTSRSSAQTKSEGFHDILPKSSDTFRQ
Chain of UniProt P27361 (P27361 whole entry, looked up): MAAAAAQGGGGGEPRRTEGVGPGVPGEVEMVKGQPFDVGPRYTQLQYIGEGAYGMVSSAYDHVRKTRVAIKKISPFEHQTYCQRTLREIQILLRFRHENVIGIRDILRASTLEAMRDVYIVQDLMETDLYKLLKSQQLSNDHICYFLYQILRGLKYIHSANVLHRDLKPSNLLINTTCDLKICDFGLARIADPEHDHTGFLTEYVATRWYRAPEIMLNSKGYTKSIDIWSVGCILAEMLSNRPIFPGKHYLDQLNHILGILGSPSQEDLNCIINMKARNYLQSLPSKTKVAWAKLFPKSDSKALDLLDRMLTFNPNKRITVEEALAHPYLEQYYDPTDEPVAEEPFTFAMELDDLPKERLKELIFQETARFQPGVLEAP
Chain of UniProt Q9GZY8 (Q9GZY8 whole entry, looked up): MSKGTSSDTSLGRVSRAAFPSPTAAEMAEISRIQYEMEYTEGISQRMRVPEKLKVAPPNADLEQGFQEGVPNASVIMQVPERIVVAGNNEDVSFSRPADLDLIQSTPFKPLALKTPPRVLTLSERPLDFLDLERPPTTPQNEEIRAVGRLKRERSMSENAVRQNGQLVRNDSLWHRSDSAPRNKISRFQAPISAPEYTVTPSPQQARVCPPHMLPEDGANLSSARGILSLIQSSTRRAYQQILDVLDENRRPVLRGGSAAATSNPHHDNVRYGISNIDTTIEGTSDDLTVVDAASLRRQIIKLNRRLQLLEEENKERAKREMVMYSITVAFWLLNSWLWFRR
Chain of UniProt Q9BV79 (Q9BV79 whole entry, looked up): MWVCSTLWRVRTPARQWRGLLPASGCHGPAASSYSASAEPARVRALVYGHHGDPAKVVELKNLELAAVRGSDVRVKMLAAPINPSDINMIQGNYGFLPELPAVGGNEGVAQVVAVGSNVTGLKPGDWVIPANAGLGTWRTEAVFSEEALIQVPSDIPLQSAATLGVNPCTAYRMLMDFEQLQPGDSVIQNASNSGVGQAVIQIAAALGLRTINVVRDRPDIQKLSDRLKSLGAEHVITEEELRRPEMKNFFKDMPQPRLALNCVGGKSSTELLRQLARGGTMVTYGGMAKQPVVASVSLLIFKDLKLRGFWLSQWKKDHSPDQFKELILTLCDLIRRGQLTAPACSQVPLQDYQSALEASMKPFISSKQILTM
Chain of UniProt Q16644 (Q16644 whole entry, looked up): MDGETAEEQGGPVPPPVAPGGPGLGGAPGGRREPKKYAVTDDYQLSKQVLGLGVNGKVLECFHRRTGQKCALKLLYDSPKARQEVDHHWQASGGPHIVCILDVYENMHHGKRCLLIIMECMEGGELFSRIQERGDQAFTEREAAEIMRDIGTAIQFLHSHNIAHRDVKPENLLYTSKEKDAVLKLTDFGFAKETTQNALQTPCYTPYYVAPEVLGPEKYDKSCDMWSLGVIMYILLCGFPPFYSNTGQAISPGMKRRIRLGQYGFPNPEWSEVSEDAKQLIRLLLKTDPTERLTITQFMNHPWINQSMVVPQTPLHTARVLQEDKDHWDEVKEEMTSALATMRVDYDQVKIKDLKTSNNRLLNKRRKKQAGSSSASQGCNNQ
Chain of UniProt P36507 (P36507 whole entry, looked up): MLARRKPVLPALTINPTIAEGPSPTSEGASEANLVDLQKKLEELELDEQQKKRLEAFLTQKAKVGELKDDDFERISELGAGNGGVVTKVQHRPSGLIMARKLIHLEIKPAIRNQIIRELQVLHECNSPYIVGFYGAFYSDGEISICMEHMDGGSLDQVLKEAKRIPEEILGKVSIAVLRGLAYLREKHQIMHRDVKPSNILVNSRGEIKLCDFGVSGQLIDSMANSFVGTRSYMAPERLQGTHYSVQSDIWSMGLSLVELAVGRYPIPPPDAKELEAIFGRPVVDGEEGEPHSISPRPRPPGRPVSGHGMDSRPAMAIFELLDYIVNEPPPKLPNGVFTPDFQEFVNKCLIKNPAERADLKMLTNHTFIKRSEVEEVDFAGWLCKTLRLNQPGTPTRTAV
Chain of UniProt P08473 (P08473 whole entry, looked up): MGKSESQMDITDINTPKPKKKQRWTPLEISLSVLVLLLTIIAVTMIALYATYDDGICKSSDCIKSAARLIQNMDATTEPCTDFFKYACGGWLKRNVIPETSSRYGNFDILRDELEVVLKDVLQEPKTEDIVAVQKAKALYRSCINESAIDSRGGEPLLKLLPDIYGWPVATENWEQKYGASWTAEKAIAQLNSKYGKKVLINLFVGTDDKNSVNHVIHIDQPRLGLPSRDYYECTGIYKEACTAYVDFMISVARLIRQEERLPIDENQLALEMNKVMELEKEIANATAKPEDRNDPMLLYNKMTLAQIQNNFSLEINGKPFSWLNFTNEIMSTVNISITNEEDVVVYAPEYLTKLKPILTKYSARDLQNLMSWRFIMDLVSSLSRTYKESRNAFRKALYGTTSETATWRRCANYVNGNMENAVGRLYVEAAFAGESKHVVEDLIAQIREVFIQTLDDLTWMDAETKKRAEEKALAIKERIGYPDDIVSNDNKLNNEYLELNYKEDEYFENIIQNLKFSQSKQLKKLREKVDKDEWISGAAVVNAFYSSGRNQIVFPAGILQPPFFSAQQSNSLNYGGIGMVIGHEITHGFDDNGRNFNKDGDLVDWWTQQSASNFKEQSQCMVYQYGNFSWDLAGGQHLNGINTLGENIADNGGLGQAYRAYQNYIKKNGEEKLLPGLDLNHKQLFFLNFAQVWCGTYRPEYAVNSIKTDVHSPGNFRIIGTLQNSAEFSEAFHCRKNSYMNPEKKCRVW
Chain of UniProt Q8WXB1 (Q8WXB1 whole entry, looked up): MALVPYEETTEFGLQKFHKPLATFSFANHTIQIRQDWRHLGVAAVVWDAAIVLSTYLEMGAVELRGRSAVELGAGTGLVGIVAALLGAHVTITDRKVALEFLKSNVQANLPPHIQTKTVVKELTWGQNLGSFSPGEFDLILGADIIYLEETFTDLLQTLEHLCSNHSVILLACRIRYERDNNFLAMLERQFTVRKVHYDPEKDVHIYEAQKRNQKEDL
Chain of UniProt Q15013 (Q15013 whole entry, looked up): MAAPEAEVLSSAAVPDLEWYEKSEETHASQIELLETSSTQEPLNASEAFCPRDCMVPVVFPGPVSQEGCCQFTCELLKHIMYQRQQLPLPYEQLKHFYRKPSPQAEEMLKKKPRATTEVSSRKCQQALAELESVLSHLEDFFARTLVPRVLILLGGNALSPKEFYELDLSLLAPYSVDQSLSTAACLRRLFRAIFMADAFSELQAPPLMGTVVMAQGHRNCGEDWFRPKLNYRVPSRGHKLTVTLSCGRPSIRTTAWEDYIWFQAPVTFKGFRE

Row | Target | log2 fold change
1 | MAD2L1BP isoform 3 (UniProt Q15013) | -0.009
2 | MORF4L1 isoform 2 (UniProt Q9UBU8) | 0.037
3 | MCUB (UniProt Q9NWR8) | -0.347
4 | LPIN1 isoform 7 (UniProt Q14693) | -0.005
5 | MECR (UniProt Q9BV79) | 0.045
6 | MPZL1 (UniProt O95297) | -0.009
7 | MAPK14 (UniProt Q16539) | -0.037
8 | MAPK1 (UniProt P28482) | 0.036
9 | MARCHF6 (UniProt O60337) | -0.028
10 | KMT2A isoform 3 (UniProt Q03164) | 0.013
11 | MAP3K4 (UniProt Q9Y6R4) | 0.034
12 | MRPL19 (UniProt P49406) | 0.029
13 | MFF isoform 2 (UniProt Q9GZY8) | 0.106
14 | METTL21A (UniProt Q8WXB1) | 0.038
15 | MRPL35 (UniProt Q9NZE8) | 0
16 | LETM1 (UniProt O95202) | 0.03
17 | MAP7D3 (UniProt Q8IWC1) | 0.021

Row | Target | log2 fold change
18 | KIF4A (UniProt O95239) | -0.061
19 | MLH1 (UniProt P40692) | -0.04
20 | LEPROT (UniProt O15243) | 0.054
21 | MAP2K2 (UniProt P36507) | -0.065
22 | LIMS1 isoform 3 (UniProt P48059) | 0.008
23 | LAMP1 (UniProt P11279) | 0.241 (active)
24 | KLC4 isoform 3 (UniProt Q9NSK0) | -0.074
25 | MAP2K7 isoform 4 (UniProt O14733) | -0.042
26 | LIG4 (UniProt P49917) | -0.07
27 | MAPKAPK3 (UniProt Q16644) | -0.044
28 | MAPK3 (UniProt P27361) | 0.089
29 | KLHL36 (UniProt Q8N4N3) | -0.013
30 | MME (UniProt P08473) | -0.002
31 | MAP4K5 (UniProt Q9Y4K4) | 0.055
32 | MAP2K5 (UniProt Q13163) | -0.089
33 | MAPK14 isoform 2 (UniProt Q16539) | -0.086
34 | LLGL1 (UniProt Q15334) | -0.011
